Screens deposited in PubChem BioAssay by National Center for Advancing Translational Sciences (NCATS).
In the library only some 2.4% were active in any assay of this set; here they are far more common.
D2 ag-1: human D2 receptor agonism in beta-arrestin assay. P14416. DiscoveRx PathHunter D2 beta-arrestin, luminescence, 90 min; 100% = 57 uM dopamine signal. activation, % (no concentration beside the values). 0.084% of 360,000 active. AID 624465; in the data active = activation above about 40%
Target sequence (P14416 whole entry, looked up): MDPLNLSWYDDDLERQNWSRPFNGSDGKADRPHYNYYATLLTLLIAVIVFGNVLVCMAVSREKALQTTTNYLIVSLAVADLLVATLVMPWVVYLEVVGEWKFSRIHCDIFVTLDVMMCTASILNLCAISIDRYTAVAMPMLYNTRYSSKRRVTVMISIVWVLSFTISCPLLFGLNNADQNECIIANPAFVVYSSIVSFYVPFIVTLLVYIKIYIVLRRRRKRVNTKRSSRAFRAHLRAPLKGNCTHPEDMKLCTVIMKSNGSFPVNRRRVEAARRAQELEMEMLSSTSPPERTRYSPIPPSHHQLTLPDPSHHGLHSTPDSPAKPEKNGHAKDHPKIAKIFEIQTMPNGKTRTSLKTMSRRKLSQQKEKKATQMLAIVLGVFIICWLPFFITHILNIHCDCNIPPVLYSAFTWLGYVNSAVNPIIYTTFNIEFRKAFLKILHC
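Agonist mode: compounds alone added to overnight-plated D2 PathHunter cells for 90 min at 37 C, with 57 uM final dopamine (EC100) defining full response. Beta-arrestin recruitment detected by chemiluminescent reagent, read after 1 h at ambient temperature.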
D2 PAM-1: D2 dopamine receptor (human) potentiation; P14416; HEK293 T-REx D2, calcium flux, EC20 dopamine potentiation; potentiation, % at 10 µM; 0.34% of 340,000 active; AID 485347;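 active = potentiation over 3 SD above the plate norm, cut at about 30% in these data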; also: 0% is about no effect
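Potentiation of an EC20 dopamine calcium response measured kinetically over 180 s, after a preceding 180 s compound-only read flagging agonists. Cells: inducible Hek293 Trex D2 line, 4000/well, cultured overnight at 30 C before dye loading.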
D2 ag-2: D2 dopamine receptor (human) agonism; activation, % at 2 µM; 0.53% of 340,000 active; P14416; HEK293 T-REx D2 cells, calcium flux agonist mode;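 active = activation over 3 SD above normal in the single-dose calcium agonist read, cut at about 30% in these data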; also: 0% is about no effect
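In this primary screen, compounds producing a positive calcium signal within 180 s of addition to tetracycline-induced, force-coupled HEK293 Trex D2 cells are flagged; cells are dye-loaded with a no-wash calcium kit beforehand.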
D2 antag: antagonists of human D2 dopamine receptor; P14416; HEK293 TREx D2 cells, calcium flux, dopamine EC80; inhibition, % at 10 µM; 2% of 340,000 active; in the data active = inhibition above about 30%; inactive = below that, where a call was filed; also: 0% is about no effect
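HEK293 T-REx D2 cells, tet-induced, calcium dye no-wash. Cpd pintool add, 180 s kinetic, then EC80 DA, 180 s kinetic. Ca flux read.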
D2 PAM-2: human D2 receptor positive allosteric modulation; P14416; DiscoveRx D2 beta-arrestin cells, luminescence, 90 min; 100% = 57 uM dopamine signal; potentiation, % (test concentration not listed); 0.23% of 360,000 active; AID 624464; in the data active = potentiation above about 50%
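PathHunter D2 cells, attached overnight at 37 deg C, received compound in DMSO plus dopamine at EC20 (50 nM final) for 90 min at 37 deg C. Beta-arrestin recruitment was read as luminescence after 1 h with detection reagent at ambient temperature.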
Starred values were filed as active, the others as inactive; u = inconclusive; x = no result shown.

SMILES	D2 ag-1	D2 PAM-1	D2 ag-2	D2 antag	D2 PAM-2
N#CC1=C(N)N(c2cccc(Cl)c2)C2=C(C(=O)CCC2)C1c1cc(CN2CCOCC2)cs1 (stereo not drawn)	x	11	-1	x	x
CCOC(=O)c1c(S(=O)(=O)N2CCC(C(=O)Nc3ccccc3OC)CC2)c(C)n(CC)c1C	x	4	0	x	x
Cc1cc(N2CCCCC2)nc2ccc(NC(=O)/C=C/c3ccc(OCCC(C)C)cc3)cc12	x	-21	x	x	x
CN(C)c1nc(SCC(=O)Nc2ccc(Cl)c(Cl)c2)nc(N2CCOCC2)n1	3	x	-2	12	-7
Cc1cccc(Cn2c(CNS(=O)(=O)c3ccc(Cl)s3)nc3cccnc32)c1	x	-2	-1	x	x
CC(NC(=O)CN(C)CC(=O)Nc1ccc(F)c(F)c1F)c1ccccc1 (stereo not drawn)	-1	2	2	49*	2
O=C(c1cc(Br)ccc1OC(F)F)N1CCN2CCCC2C1 (stereo not drawn)	-1	-3	0	33*	-4
Cc1cc(S(=O)(=O)Nc2cc3c(cc2Cl)n(C)c(=O)c(=O)n3C)ccc1F	x	1	-1	x	x
CCOC(=O)[C@@H](NC(=O)CC[C@H]1O[C@@H](n2ccc(=O)[nH]c2=O)[C@H](O)[C@@H]1O)C(C)C	-3	x	x	x	1
CCOC(=O)CN(C(=O)CSc1nnc2c(n1)[nH]c1ccc(OC)cc12)c1ccc(F)cc1	0	-27	1	80*	-27
Cc1ccc(-c2cn(-c3cccc(Cl)c3)c(S(=O)(=O)CC(=O)Nc3cccc(C)c3)n2)cc1	x	-20	1	x	x
Cc1nnc(NC(=O)C2CCN(S(=O)(=O)c3cc([N+](=O)[O-])ccc3Cl)CC2)o1	u	-5	-1	14	2
CSc1ccc(CN2CCC(Cc3ccccc3)CC2)cc1	-2	-17	-1	31*	-83
COc1ccccc1C(CNC(=O)c1ccc(-c2ccccc2Cl)o1)N1CCCC1 (stereo not drawn)	-2	-20	1	11	-69
NC(=O)c1ccc(NCc2ccco2)c([N+](=O)[O-])c1	-4	5	1	35*	-14
CCN1CCN(S(=O)(=O)c2ccc(Cl)c(C(=O)NC3CC3)c2)CC1	-3	-7	1	-53	-6
Cc1ccc(S(=O)(=O)N(C)Cc2nc(-c3ccccn3)no2)cc1	-3	0	0	23	-1
CN1CC[n+]2c(CN3C(=O)c4ccccc4C3=O)csc21	-1	3	1	45*	-3
Cc1ccc(C(=O)Nc2ccc3oc(-c4ccncc4)nc3c2)c(Cl)c1	x	5	-1	x	x
N#Cc1c(/N=C/C=C/c2ccccc2)sc2c1CCCC2	u	31*	1	-11	27
O=C(Nc1nnc(S(=O)(=O)N2CCCCCC2)s1)c1ccccc1Cl	2	4	2	x	-6
CC1CCCN(CCOc2ccc(Br)cc2)C1 (stereo not drawn)	0	-29	0	63*	-19
O=C(NCc1ccco1)c1ccc2c(c1)N(Cc1cccc(Cl)c1)C(=O)c1ccccc1S2=O (stereo not drawn)	x	14	2	x	x
CN(C)c1nc(SCC(=O)Nc2ccccc2)nc(N2CCOCC2)n1	-18	2	1	31*	2
CCC(C)(C)C(=O)Nc1ncc(S(=O)(=O)c2ccc([N+](=O)[O-])cc2)s1	7	31*	6	-14	88*
SMILES	D2 ag-1	D2 PAM-1	D2 ag-2	D2 antag	D2 PAM-2
CC(=O)Nc1cccc(-n2cc3c(c2-c2ccccc2Cl)c(=O)n(C)c(=O)n3C)c1	x	15	-1	x	x
Cc1ccc(Oc2nc(-c3ccccc3)ncc2S(=O)(=O)c2ccc(C)cc2)cc1	0	2	-1	40*	0
CC1CCc2c(sc3nnn(CC(=O)Nc4c(C(C)C)cccc4C(C)C)c(=O)c23)C1 (stereo not drawn)	x	-2	x	x	x
Cc1cc(C)n2c(Nc3ccccc3)c(-c3ccccc3)nc2n1	x	1	-1	x	x
CN=c1scc(-c2ccc([N+](=O)[O-])cc2)n1/N=C/c1ccco1	0	7	0	-3	8
O=C(O)c1ccccc1NC(=O)c1cc2ccccc2oc1=O	-1	0	2	14	51*
Cc1ccc(OCC(=O)NCC(=O)OCc2cc(=O)n3nc(CC(C)C)sc3n2)cc1	x	-18	-2	x	x
CC1CCN(CCc2nc3cc(NS(=O)(=O)c4ccc(F)cc4)ccc3n2C)CC1	-1	x	-1	36*	-40
Cc1cc(C)c(S(=O)(=O)N2CCN(C(=O)C(C)Cn3nc(C)nc3C)CC2)c(C)c1 (stereo not drawn)	3	12	1	35*	-9
COc1cc(CN2CCN(C(=O)CC(C)C)CC2)cc(OC)c1OC	1	2	0	-1	3
O=C(Nc1ccnn1C1CCN(C/C=C/c2ccccc2)CC1)c1ccccc1Cl	u	-25	83*	80*	-14
CCOC(=O)/C(C(=Nc1ccccc1)Nc1ccccc1)=C(\C)O	-2	7	-1	-8	-12
O=C(NCC1CCCO1)C(=O)NCC(c1ccco1)N1CCN(c2ccccc2)CC1 (stereo not drawn)	14	-6	35*	20	-8
CC(=O)n1c2ccccc2c2nc(NC(C)C)sc21	-5	19	0	-1	67*
COc1ccccc1OCCNC(=O)c1ccco1	-5	-6	1	1	-2
CCN(CC)CCNC(=O)c1ccc(NC(C)=O)cc1	-2	-4	1	-4	2
COc1ccc(CNS(=O)(=O)c2ccc3c(c2)N(C(C)=O)CCO3)cc1	-2	-20	1	-2	-21
Cc1nnc(SCc2cc(=O)oc3cc(O)ccc23)n1Cc1ccccc1	0	5	0	30*	-5
CN(C)CCCN1c2ccccc2Sc2ccc(C(F)(F)F)cc21	4	-29	1	95*	-22
Cc1c[nH]c2cccc(OCC(CNC(C)(C)C)OC(=O)c3ccccc3)c12 (stereo not drawn)	-4	-19	0	70*	-18
Cn1cc(C(=O)N2CCN(c3cccc(C(F)(F)F)c3)CC2)c2c3ccccc3n(C)c2c1=O	x	16	0	x	x
COc1ccc(NC(=O)CSc2nnc3ccc(-c4ccccn4)nn23)cc1OC	-5	-10	0	30*	-18
O=C(CSc1nc(-c2ccc(F)cc2)[nH]c1-c1ccccc1)NCC1CCCO1 (stereo not drawn)	x	-14	3	x	x
CCOC(=O)Cc1cc(=O)n2[nH]c(C)c(-c3ccc(OC)cc3)c2n1	-1	31*	-1	-12	-15
CCOC(=O)c1ccc(-c2c(-c3cc(OC)c(OC)c(OC)c3)noc2C)cc1F	1	3	0	16	-14
Cc1nc(NC(=O)CSc2nncs2)c(Cl)cc1Cl	0	3	0	-28	-6
Cc1ccc2nc(N(Cc3cccnc3)C(=O)C3COc4ccccc4O3)sc2c1 (stereo not drawn)	x	-12	0	x	x
